# Measured values taken from PubChem BioAssay AID1010 (Sanford-Burnham Center for Chemical Genomics, 2008).
# The whole screen tested about 48,000 compounds, of which about 160 (0.33%) were called active. The sample holds actives, similar compounds and a random draw of the others, so the mix is not that of the screen. Unmarked numbers belong to inactive results.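 The calls were made as follows: active = survival measured by cellular ATP above 50% at 15 µg/ml in the first screen; inactive = the rest.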
# Test: protection against thapsigargin ER stress killing – CSM14.1 cells, ATP luminescence, primary screen (AID 1010);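 also: cell death triggered by about 15 µM thapsigargin; ATP read 24 h after thapsigargin was added; plate controls were thapsigargin with DMSO for no effect and DMSO without thapsigargin for full effect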
# Settings: CSM14.1 thapsigargin ER stress survival, stronger effect = higher value, screened at 15 µg/mL (by protocol)
row,SMILES,relative survival (cellular ATP)
1,COc1cccc(C(=O)Nc2ccccc2C(F)(F)F)c1,5.4%
2,COc1ccc(NC(=O)c2cccc(F)c2)cc1OC,24.8%
3,O=[N+]([O-])c1ccc(C2Nc3ccc(Br)cc3C3C=CCC32)cc1 (stereo not drawn),6.4%
4,CCOC(=O)c1ccc(NS(=O)(=O)c2cc(C(=O)Nc3ccccc3)ccc2C)cc1,4.6%
5,Cc1cccc(C)c1OCC(=O)Nc1sc2c(c1C(N)=O)CCC2,10.1%
6,COc1cccc(OCCOc2ccc(/C=C3/SC(=S)NC3=O)cc2OC)c1,10.2%
7,COc1ccc(CN2CCN(C(=O)c3cccc(Cl)c3)CC2)cc1OC,2.9%
8,Cc1ccc(C(=O)Nc2ccc(Cl)cc2)o1,2.1%
9,CCOc1cc(C2NC(=S)NC(C)=C2C(=O)Nc2ccccc2C)ccc1O (stereo not drawn),-0.3%
10,O=C1CCCC2=C1C(c1ccc(Cl)cc1)Nc1ccc(C(=O)c3ccccc3)cc1N2 (stereo not drawn),72.5% (active)
11,CCOc1ccc(N2C(=O)CC(NCc3cccnc3)C2=O)cc1 (stereo not drawn),5.5%
12,O=C(Nc1ccc(Br)cn1)c1cc2n(n1)C(C(F)(F)F)CC(c1cccs1)N2 (stereo not drawn),-3.5%
13,CCCCS(=O)(=O)CC(O)COc1ccccc1 (stereo not drawn),10.3%
14,CS(=O)(=O)N1CCN(Cc2ccc(Br)cc2)CC1,-1.6%
15,CCCCOc1ccccc1C1Nc2ccccc2NC2=C1C(=O)CC(c1ccc(OC)c(OC)c1)C2 (stereo not drawn),76.5% (active)
16,COc1ccc(/C=C(/NC(=O)c2ccco2)C(=O)Nc2ccc(C(C)=O)cc2)cc1,2.4%
17,COc1cccc(OCCCCOc2ccccc2OC)c1,6%
18,CC(=O)Nc1ccc(S(=O)(=O)Nc2ccc(Br)c(Cl)c2)cc1,5.8%
19,COc1cc(C2NC(=S)NC(C)=C2C(=O)Nc2ccccc2)ccc1O (stereo not drawn),3.8%
20,CC1=C(C(=O)Nc2ccccc2)C(c2ccc3c(c2)OCO3)NC(=S)N1 (stereo not drawn),10.1%
21,O=C(COc1ccccc1)Nc1cccc(NC(=O)c2ccco2)c1,9%
22,COc1ccccc1CC(=O)Nc1ccc(F)cc1F,6.1%
23,COc1ccc(NC(=O)c2cccc(N3C(=O)c4ccc(C(=O)Nc5ccc(OC)cc5)cc4C3=O)c2)cc1,0.4%
24,COc1ccc(C2C3=C(CC(C)(C)CC3=O)Nc3ccccc3N2C(=O)c2ccc(Cl)cc2)cc1OC (stereo not drawn),59.4% (active)

row,SMILES,relative survival (cellular ATP)
1,O=C(N/C(=C/c1ccc(-c2cccc(C(F)(F)F)c2)o1)C(=O)N1CCOCC1)c1ccc(Cl)cc1,1%
2,O=C1/C(=C/c2ccc(F)cc2)SC(=S)N1c1ccc(F)cc1,-1.4%
3,O=C(NC1CCCCCC1)c1ccc([N+](=O)[O-])o1,-27.9%
4,O=C1C(=O)N(Cc2ccccc2)C(c2ccc(F)cc2)/C1=C(/O)c1ccccc1 (stereo not drawn),6.2%
5,CC(=O)C1=C(O)C(=O)N(CC2CCCO2)C1c1ccc(C(C)C)cc1 (stereo not drawn),-5.9%
6,NS(=O)(=O)c1cccc(C(=O)Nc2ccc([N+](=O)[O-])cc2)c1,4.7%
7,COc1ccccc1C(=O)NN1C(=O)/C(=C2/C(=O)N(CC(=O)O)c3ccccc32)SC1=S,25.3%
8,CCOc1c(Br)cc(/C=C2/C(=O)NN(c3ccccc3)C2=O)cc1OC,5%
9,O=C(Nc1nc(-c2ccc3ccccc3c2)cs1)c1ccc(Cl)cc1[N+](=O)[O-],2%
10,Cc1ccc(N2C(=O)/C(=C/c3sccc3C)SC2=S)cc1,9.2%
11,NC(=O)c1c(NC(=O)c2ccccc2F)sc2c1CCCCCC2,57.3% (active)
12,CC(=O)c1c(-c2ccccc2)c2cc(C)ccc2[nH]c1=O,-1.1%
13,O=C(/C=C/c1ccccc1Cl)c1ccc(NC(=O)c2cccs2)cc1,1.3%
14,CSc1ccc(CN2CCN(C(=O)c3cccc(F)c3)CC2)cc1,7.7%
15,COc1ccc(/C=C2\SC(=S)N(CC(=O)OCCN(C)C)C2=O)cc1,-6.1%
16,COC(=O)c1ccc(/C=C2\SC(=S)N(CCCC(=O)Nc3nccs3)C2=O)cc1,-4%
17,CC(NC(=O)C(F)(Cl)C(F)(F)F)c1ccccc1 (stereo not drawn),-2.2%
18,COc1ccc(-c2cc(C(=O)Nc3c(C)cccc3C)c3ccccc3n2)cc1,0.1%
19,CC1=C(C(=O)Nc2ccccc2)C(c2ccco2)N2C(=O)CSC2=N1 (stereo not drawn),2.3%
20,COc1ccc(N2C(=O)c3ccc(C(=O)Nc4cccc(O)c4)cc3C2=O)cc1,2%
21,COc1cc(C2Nc3ccc(C(=O)c4ccccc4)cc3NC3=C2C(=O)CCC3)cc(OC)c1OC (stereo not drawn),-2.2%
22,COc1cc(OC)cc(C(=O)N/N=C(\C)CC(=O)Nc2ccccc2-c2ccccc2)c1,66% (active)
23,O=C1S/C(=C/c2ccc(-c3ccc(Cl)cc3Cl)o2)C(=O)N1c1ccccc1,7%
24,CC1=NN(c2ccc(S(N)(=O)=O)cc2)C(=O)/C1=C\c1ccc(-c2cc([N+](=O)[O-])ccc2C)o1,-4.8%

row,SMILES,relative survival (cellular ATP)
1,COCCCNC(=O)c1ccccc1C,0.6%
2,O=C(CCN1C(=O)c2cccc3cccc(c23)C1=O)OCCCc1ccncc1,5.7%
3,COC(=O)C1=C(C)N=c2s/c(=C\c3ccc(N(C)C)cc3)c(=O)n2C1c1ccccc1Cl (stereo not drawn),0.6%
4,Cc1cc(Cl)ccc1NC(=O)CCc1ccccc1,5.6%
5,NC(=O)C1(N2CCCCC2)CCN(C(=S)Nc2ccc(Cl)cc2)CC1,-1.2%
6,COC(=O)c1ccc(C2Nc3ccccc3NC3=C2C(=O)CC(c2ccccc2)C3)cc1 (stereo not drawn),3.7%
7,C/C(=N\NC(=O)c1cccc([N+](=O)[O-])c1)c1cccnc1,2.9%
8,CCOC(=O)C(=Cc1ccc(-c2cccc(Cl)c2Cl)o1)C(=O)OCC,5.9%
9,C/C(Cn1nnc([N+](=O)[O-])n1)=N/NC(=O)Cc1ccccc1,-8.3%
10,CC1=C(C#N)c2nc(N)c(C#N)c(C)c2/C1=C/c1ccc(-c2cccc(Cl)c2Cl)o1,-6.8%
11,O=C(Nc1cccc(F)c1)c1sc2ccccc2c1Cl,1.2%
12,CC(=O)Nc1ccccc1NC(=O)COc1ccc(C)cc1C,6.5%
13,O=C(O)c1ccccc1C(=O)N1CCN(C(=O)c2ccccc2C(=O)O)CC1,-0.9%
14,CCN1C(=O)/C(=C\c2ccc(OC)c([N+](=O)[O-])c2)C(C(=O)OC)=C1C,11.8%
15,Cc1c(OCC(=O)c2ccc(F)cc2)ccc2c3c(c(=O)oc12)CCCC3,0.4%
16,O=C1NC(=S)S/C1=C\c1ccccc1OS(=O)(=O)c1ccc([N+](=O)[O-])cc1,3.7%
17,COc1ccc(C2CC(C(F)(F)F)n3nc(C(=O)NCCc4ccccc4)c(Cl)c3N2)cc1OC (stereo not drawn),2.7%
18,COc1ccc(/C(O)=C2/C(=O)C(=O)N(CCCCCC(=O)O)C2c2ccccc2)cc1 (stereo not drawn),2.4%
19,CC(C)(C)CC(C)(C)NC(=O)CSc1nc2ccccc2[nH]1,12.7%
20,COc1ccc(Br)cc1-c1nc2nnc(C)n2[nH]1,7.4%
21,COc1ccc(C(=O)Nc2sc3c(c2C(N)=O)CCCC3)cc1,13.7%
22,Cc1cc(NC(=O)COC(=O)/C=C/c2ccc([N+](=O)[O-])cc2)no1,1.8%
23,CCSc1nnc2c(n1)OC(c1ccc(-c3ccc(Cl)cc3)o1)Nc1ccccc1-2 (stereo not drawn),4.5%
24,C/C(CC(=O)Nc1ccc(Nc2ccccc2)cc1)=N\NC(=O)c1ccccc1C,16.5%

row,SMILES,relative survival (cellular ATP)
1,CN(C)CCOC(=O)CCN1C(=O)/C(=C/c2ccc(Cl)cc2Cl)SC1=S,-20.4%
2,COc1ccc(C2/C(=C(\O)c3ccccc3)C(=O)C(=O)N2CCCCCC(=O)O)c(OC)c1 (stereo not drawn),-3.4%
3,NC(=O)c1ccccc1N=Cc1ccccc1[N+](=O)[O-],1.7%
4,O=C(c1ccc(C#CC2(O)CCCCC2)cc1)N1CCN(c2ccccc2Cl)CC1,94.4% (active)
5,CCOc1ccc(-n2c(O)c(C=C3C=CC=N3)c(=O)[nH]c2=O)cc1,2.3%
6,O=C(NCc1cccnc1)c1cnn2c(C(F)(F)F)cc(-c3cccs3)nc12,2.5%
7,Cc1c(OCC(=O)N(C)C)ccc2c3c(c(=O)oc12)CCCC3,4.4%
8,COc1ccc(C2/C(=C(\O)c3ccc(Cl)cc3)C(=O)C(=O)N2CCCn2ccnc2)cc1 (stereo not drawn),13%
9,O=C(NCCC1=CCCCC1)c1cc(Cl)ccc1[N+](=O)[O-],5.6%
10,O=C(NCc1ccncc1)c1cccc([N+](=O)[O-])c1,2.2%
11,COC(=O)C1=CNC=C(C(=O)OC)C1c1cc(C)ccc1C,10%
12,COc1ccc(C2CC(=O)C3=C(C2)Nc2ccccc2NC3c2cc3c(cc2[N+](=O)[O-])OCO3)cc1 (stereo not drawn),-4.3%
13,CONC(=O)c1ccc(C(=O)c2cc(OC)ccc2OC)cc1,6.5%
14,O=c1[nH]c(=O)n(-c2ccc(Cl)cc2)c(O)c1/C=C1/C=CC=N1,64.8% (active)
15,Cc1c(C(=O)Nc2ccc(NC(=O)c3ccc(C(C)(C)C)cc3)cc2)cccc1[N+](=O)[O-],0.1%
16,Cc1ccc(C(=O)Nc2ccc(NC(=O)c3ccccc3)cc2)cc1S(=O)(=O)N1CCOCC1,5%
17,CCN(C(=O)c1ccccc1)c1ccccc1,-4.6%
18,CCOc1cc(C=O)cc(I)c1OC(C)C,0.3%
19,CC(=O)N(C1=C(Cl)C(=O)c2ccccc2C1=O)c1cccc(Br)c1,11.1%
20,COc1cc2ccccc2cc1C(=O)Nc1ccccc1C,-5.9%
21,O=C(NC(NC(=S)N1CCOCC1)C(Cl)(Cl)Cl)c1cccc([N+](=O)[O-])c1 (stereo not drawn),0.9%
